Measurements as given in PubChem BioAssay AID1347076 (National Center for Advancing Translational Sciences (NCATS), 2019).
Among all 400,000 compounds or so, about 13,000 (3.2%) were called active. Not shown: some 18% with an inconclusive outcome. Calls follow the shape of the dose curve; as a rule, active = well fitted cell-killing curve with a large enough effect; inconclusive = small, poorly fitted or top-dose-only effect, or effect the other way; inactive = flat fitted curve, though single readings scatter. What follows is part of a selection rich in actives, with near analogues and random picks from the rest. A call without a number means that no potency is given here.
Potency is read from the fitted curve at half-maximal effect.

Experiment: qHTS assay for MDR1-selective chemotherapeutics: Primary screen using the drug-selected MDR subline cells KB-V1; also: nearly all actives have a fitted effect of over 60% in size
Conditions: KB-V1 MDR cells viability, CellTiter-Glo, 72 h; series mostly up to 46.1 µM
How it was run: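 KB-V1 cells (P-gp-expressing MDR subline of KB-3-1) in phenol-red-free DMEM with 10% FBS were exposed to library compounds over a concentration series for 72 h at 37 degrees C. Viability read by CellTiter-Glo luminescence; concentration-effect curves fitted after normalization.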
For `ClC/C=C/C[n+]1ccccc1Cl`, the Potency was “inactive”.
With `Cc1ccc(OCC(=O)Nc2ccccc2C(=O)NC2CC2)cc1C` the Potency was “inactive”.
For `COc1cc(C(O)c2nc(-c3cccc(C(=O)O)c3)cs2)ccc1F` (centres undefined), the Potency was “inactive”.
For `CCn1nccc1C(=O)Nc1ccc(Cl)c(Cl)c1`, the Potency was “inactive”.
With `Cc1ccc(C)c(N2CCN(C(=O)CCCCn3c(=O)[nH]c4ccccc4c3=O)CC2)c1` the Potency was 6.51 µM (active).
With `COc1ccc(-n2nnnc2SCC(=O)c2ccc(OC)c(OC)c2)cc1` the Potency was 18.4 µM (active).
With `O=C(NC1CCCCCC1)C1CCN(C(=O)c2ccc(Cl)cc2)CC1` the Potency was 14.6 µM (active).
For `O=C1NC[C@@H](CCCCN2CCN(CCc3ccc(O)cc3)C(=O)C2=O)N(CC2CCCCC2)C1=O`, the Potency was “inactive”.
In the case of `OC(COc1ccccc1)CN1CCN(c2cccc(Cl)c2)CC1` (centres undefined), the Potency is reported as “inactive”.
For `COc1cc(CN2CCCN(C)CC2)c([N+](=O)[O-])cc1OC`, the Potency was “inactive”.
For `COC(=O)c1c(NC(=O)CN(c2ccc(C)c(C)c2)S(C)(=O)=O)sc2c1CCCC2`, the Potency was “inactive”.
In the case of `COc1cc(NC(=O)C2=CC(c3ccc(C)cc3)=NS(=O)(=O)N2C)cc(OC)c1OC`, the Potency is reported as “inactive”.
With `CC(C)c1cccc(C(C)C)c1Nc1cn[nH]c1` the Potency was “inactive”.
With `O=C(Nc1nnc([C@H]2C[C@H](O)[C@@H](CO)O2)s1)c1cccc(Cl)c1` the Potency was “inactive”.
With `CCC(C)(C)n1nnnc1CN1CCN(c2nc3ccc(C)cc3cc2C#N)CC1` the Potency was 23.1 µM (active).
With `CCCCNC(=O)Cn1c(SCc2cccc(Cl)c2)nc2ccncc21` the Potency was “inactive”.
In the case of `O=C(Cn1nnc(-c2ccccc2)n1)NC(=O)NC1CCCC1`, the Potency is reported as “inactive”.
In the case of `O=C(CCCn1c(SCC(=O)c2ccc(F)cc2)nc2ccccc2c1=O)NCc1ccco1`, the Potency is reported as 5.8 µM (active).
In the case of `COCCNc1nc(N)c([N+](=O)[O-])c(NCCO)n1`, the Potency is reported as “inactive”.
In the case of `Cc1nonc1NC(=O)c1oc2ccccc2c1C`, the Potency is reported as “inactive”.
For `CCc1ccccc1NC(=O)N1CCN(C(=O)c2nsc3ccccc23)CC1`, the Potency was “inactive”.
For `CN1CCN(CC(=O)Nc2cccc([N+](=O)[O-])c2)CC1`, the Potency was “inactive”.
For `COc1cc(-c2c(-c3ccc4c(c3)OCO4)noc2C)ccc1F`, the Potency was 5.8 µM (active).
In the case of `OC(CBr)CN1CCCCC1` (centres undefined), the Potency is reported as “inactive”.
For `Cc1ccc2cccc(NC(=O)C(C)Oc3ccc(C)c(C)c3)c2n1` (centres undefined), the Potency was “inactive”.
In the case of `COc1ccc(S(=O)(=O)NC(=O)C2(C)CCN2C(=O)c2ccccc2CCc2ccccc2)cc1` (centres undefined), the Potency is reported as “inactive”.
For `Cn1c(=O)n(CCc2ccccc2)c(=O)c2c1nc1n2CCCN1c1ccccc1`, the Potency was “inactive”.
With `Cc1nc(C(F)(F)F)ccc1C(=O)N1CCC1(C)C(=O)NS(=O)(=O)c1ccc(F)cc1F` (centres undefined) the Potency was “inactive”.
With `COCCCn1cc(CN2CC(N(C)C)CS2(=O)=O)nn1` (centres undefined) the Potency was “inactive”.
With `O=c1oc2ccccc2cc1-c1cn(-c2ccccc2)c(=S)[nH]1` the Potency was 5.8 µM (active).
With `CCCCn1c(SCC(=O)NCCc2ccc(OC)c(OC)c2)nc2c1c(=O)n(C)c(=O)n2C` the Potency was “inactive”.
For `O=C(Cn1c(-c2ccc(Cl)cc2)noc1=O)N1CCN(c2ccccc2F)CC1`, the Potency was 9.2 µM (active).
For `Cc1ccc2nc(N3CCN(C(=O)c4ccco4)CC3)sc2c1`, the Potency was “inactive”.
In the case of `COc1ncnc2c1ncn2CCCNCCN1CCOCC1`, the Potency is reported as “inactive”.
With `CCOc1ccc(NC(=O)Nc2ccc(N(C)C(C)=O)cc2)cc1` the Potency was “inactive”.
For `COc1ccc(OC)c(Cc2cnc3nc(N)nc(N)c3c2C)c1`, the Potency was 10.3 µM (active).
For `CCCCC12CN3CC(C)(CN(C1)C3c1ccc(O)c(OC)c1)C2=O` (centres undefined), the Potency was “inactive”.
In the case of `COc1ccc2c(CN3CCN(S(=O)(=O)c4cccs4)CC3)cc(=O)oc2c1`, the Potency is reported as 13 µM (active).
For `O=C(O)C1=C(C(=O)O)C2CCC1C2`, the Potency was “inactive”.
With `CN(C)c1ccc(/C=C/c2sc3ccccc3[n+]2CCCCBr)cc1` the Potency was “inactive”.
For `CCCCNC(=O)C[C@@H]1C[C@@]2(C(=O)OCC)CCC=C2N(Cc2ccco2)C1=O`, the Potency was “inactive”.
For `C[C@@H]1CN([C@H](C)CO)C(=O)CCCn2nncc2CO[C@@H]1CN(C)C(=O)OCc1ccccc1`, the Potency was “inactive”.
In the case of `CC(CNC(=O)c1nnc(Cc2cccc(F)c2)o1)c1ccccc1` (centres undefined), the Potency is reported as “inactive”.
With `CCc1ccc(OC2(C)CCN(CCOc3ccc(C)cc3)C2)cc1` (centres undefined) the Potency was “inactive”.
For `COC(=O)C[C@@H]1C=C[C@@H](NS(=O)(=O)c2cccc(OC)c2)[C@@H](CO)O1`, the Potency was “inactive”.
In the case of `C=CCNC(=O)c1ccc2nc(-c3ccco3)c(-c3ccco3)nc2c1`, the Potency is reported as “inactive”.
For `O=C(Cc1ccccc1)N/N=C/c1ccc(Cl)cc1Cl`, the Potency was 23.1 µM (active).
For `CCS(=O)(=O)c1nc(S(=O)(=O)c2ccc(C)cc2)c(NCc2ccc(Cl)cc2)s1`, the Potency was “inactive”.
For `CC1=C(C(=O)N(C)C)CC(CC(=O)NCCN2CCOCC2)C(=O)N1Cc1ccccc1` (centres undefined), the Potency was “inactive”.
For `Cc1nn(C)c2c1c(C(F)(F)F)cc(=O)n2C(C)C(=O)NCc1ccc(Cl)cc1` (centres undefined), the Potency was “inactive”.
In the case of `COc1ccc(OC)c(NC(=O)C2(C)CCN2C(=O)Cc2ccccc2)c1` (centres undefined), the Potency is reported as “inactive”.
With `O=S1(=O)CC(N2CCN(CCO)CC2)CN1Cc1cn(Cc2cccc(Cl)c2)nn1` (centres undefined) the Potency was “inactive”.
In the case of `O=C(NCc1ccc(F)cc1)c1cc(C2CCCCN2C(=O)c2ccccn2)on1` (centres undefined), the Potency is reported as “inactive”.
With `Cc1ccc(-c2nc3c(C)cc(Br)cn3c2Cc2ccccc2)cc1` the Potency was “inactive”.
In the case of `CCOC(=O)N1CCN(C(=O)c2ccccc2N(Cc2ccccc2)S(=O)(=O)c2ccc(OC)cc2)CC1`, the Potency is reported as 20.6 µM (active).
With `O=C(C1CCN(S(=O)(=O)c2ccc(Br)s2)CC1)N1CCN(C2CCCCC2)CC1` the Potency was “inactive”.
With `O=C(Nc1ccc(C(=O)O)cc1)/C(=C\c1ccccc1)NC(=O)c1ccc(Br)cc1` the Potency was “inactive”.
With `COc1ccc(NC(=O)CSc2nc3ncccc3[nH]2)c(OC)c1` the Potency was “inactive”.
In the case of `CCn1c(SCC(=O)Nc2ccc(C)cc2)nc2nc3c(cc2c1=O)CCCC3`, the Potency is reported as 0.651 µM (active).
With `O=C(NNC(=O)C1CCN(c2ncccn2)CC1)c1ccccc1` the Potency was “inactive”.
For `COc1cccc(NC(=O)C2(C)CCN2C(=O)CCC2CCCC2)c1` (centres undefined), the Potency was “inactive”.
For `Cc1ccc(-c2nn3c(=O)cc(CN4CCN(S(=O)(=O)c5ccc(Cl)cc5)CC4)nc3s2)cc1`, the Potency was “inactive”.
For `O=C(Nc1cccc2cccnc12)c1cccc(Cl)c1`, the Potency was “inactive”.
With `Cc1ccc(C)c(S(=O)(=O)N2CCN(c3ncnc4sccc34)CC2)c1` the Potency was 7.31 µM (active).
With `CC(=O)/C(=N\Nc1ccc(Cl)cc1Cl)Sc1cccc2cccnc12` the Potency was 18.4 µM (active).
With `N=C1C(c2nc3ccccc3[nH]2)=C(O)CN1NC(=O)c1c[nH]c2ccccc12` the Potency was “inactive”.
With `COc1ccc(NC(=O)C2Cc3c(-c4cccc(NC(C)=O)c4)ccnc3O2)cc1OC` (centres undefined) the Potency was “inactive”.
In the case of `CS(=O)(=O)Nc1ccc(C(=O)N2CCCC2)cc1`, the Potency is reported as “inactive”.
In the case of `CC1CC(=O)Nc2ccccc2N1C(=O)COc1ccc2cc(Br)ccc2c1` (centres undefined), the Potency is reported as 16.4 µM (active).
With `Cc1nc2c(-c3ccccc3)c(C)nn2c(C)c1CCC(=O)NCCc1ccccc1` the Potency was “inactive”.
In the case of `CCOC(=O)C1(C)CCCN(C(=O)c2ccc(F)c(Cl)c2)C1` (centres undefined), the Potency is reported as “inactive”.
For `Cc1ccc(-c2n[nH]c(=S)n2/N=C/c2cc3c(cc2[N+](=O)[O-])OCO3)cc1`, the Potency was 8.2 µM (active).
For `CCOC(=O)c1c(-c2ccc(OC)cc2)oc2ccc(OCc3ccc(C(=O)OC)cc3)cc12`, the Potency was “inactive”.
With `O=C(O)C1CCCN1c1nc(Cl)ccc1[N+](=O)[O-]` (centres undefined) the Potency was “inactive”.
In the case of `Cc1ccc(-c2noc(CSc3nnc(-c4cccs4)n3C)n2)cc1`, the Potency is reported as 13 µM (active).
In the case of `Cc1noc(C)c1C(=O)N1CCC1(C)C(=O)NS(=O)(=O)c1ccc(C#N)cc1` (centres undefined), the Potency is reported as “inactive”.
With `Cc1ccc(CC2CC(=O)N(c3nc(C)cc(C)n3)C2=O)cc1` (centres undefined) the Potency was “inactive”.
In the case of `OC(Cc1ccc2ccccc2n1)c1ccc(Cl)c(Cl)c1` (centres undefined), the Potency is reported as “inactive”.
For `Cc1nnc(NC(=O)CSc2nc(C3CCCCC3)nc3ccccc23)s1`, the Potency was “inactive”.
With `Clc1cccc[n+]1CCCC[n+]1ccccc1Cl` the Potency was “inactive”.
For `Cc1nnc(OCC(=O)NCCC2=CCCCC2)c2ccccc12`, the Potency was “inactive”.
In the case of `OC(c1ccc(Cl)cc1)c1ncc(-c2ccc(Cl)cc2)[nH]1` (centres undefined), the Potency is reported as “inactive”.
For `O=C1c2ccccc2-c2ccccc2NC1O` (centres undefined), the Potency was “inactive”.
For `CN(CC(=O)O)S(=O)(=O)c1ccc2oc3ccccc3c2c1`, the Potency was “inactive”.
For `Nc1[nH]c(C(=O)c2ccccc2)c(-c2ccc(Br)cc2)c1C(=O)NC1CC1`, the Potency was “inactive”.
For `CC1=C(C(=O)N2CCOCC2)CC(CC(=O)NCc2cccc3ccccc23)C(=O)N1CCC1=CCCCC1` (centres undefined), the Potency was “inactive”.
For `COc1cccc(NC(=O)CN(C)C(=O)Cc2ccc(Cl)cc2Cl)c1`, the Potency was “inactive”.
With `C[C@H]1CN([C@@H](C)CO)C(=O)CCCn2cc(nn2)CO[C@@H]1CN(C)C(=O)Nc1ccccc1` the Potency was “inactive”.
In the case of `CCOC(=O)C1CCN(Cc2ccc(-c3ccccc3)cc2)CC1`, the Potency is reported as “inactive”.
For `C[C@H]1CN(c2ccc(Br)cc2)C(=O)[C@@H]1CC(=O)Nc1ccc(Br)cc1`, the Potency was “inactive”.
For `Cn1c(=O)[nH]c(=O)c2c1nc(CN1CCN(c3ccccc3F)CC1)n2CCc1ccccc1`, the Potency was “inactive”.
In the case of `CCN(c1ccccc1)S(=O)(=O)c1ccc(C(=O)Nc2ccccc2OC)cc1`, the Potency is reported as “inactive”.
In the case of `O[C@H]1CN(Cc2cccs2)[C@@H](c2ccc(Cl)cc2)C[C@@H]1n1cc(C2CC2)nn1`, the Potency is reported as “inactive”.
In the case of `CCOC(=O)c1cc2cc(OC)ccc2n1C1CCN(C)CC1`, the Potency is reported as “inactive”.
